The nature of experiment [1]: NCATS anti-infectives library activity on HEK293 viability as a counter-qHTS vs the C. elegans viability qHTS (AID 1745854).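 Also: HEK293 cells exposed to compounds for 24 hr before the viability read.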 Summed up:
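Compounds were acoustically plated (several concentrations, 1:5, final up to 41.7 uM), then 1500 HEK293 cells added per well and incubated 24 hr at 37C, 5% CO2. CellTiter-Glo was added and luminescence read after 10 min.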

Experiment [2] is described as follows: NCATS anti-infectives library activity on the primary C. elegans qHTS viability assay (AID 1745855; calls by dose curve). Summed up:
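Viability read-out is GFP fluorescence of PE254-GFP-FLuc C. elegans, measured by laser cytometry (488 nm) at day 0, 3 and 7. Ten L1 worms per well were incubated 7 days at 21 °C with compounds and bacterial capsules in S medium.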
(In general: qHTS replaces the single test concentration by a dilution series.)

Experiment [3] is described as follows: qHTS for Inhibitors of Plasmodium falciparum (GB4) proliferation (AID 504315). Also: nearly all actives have a fitted effect of over 50% in size. The method in brief:
(§1)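 Erythrocytes infected with P. falciparum line (0.3% parasitemia, 2.5% hematocrit final) incubated with compounds 72 h at 37 °C, 5% CO2; SYBR Green lysis buffer added, fluorescence read next day. Normalized to 0.29 uM artemisinin and DMSO.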

Experiment [4] can be described thus: qHTS for Inhibitors of Plasmodium falciparum (CP250) proliferation (AID 504320). Summed up: as §1
Experiment [5] is described as follows: qHTS for Inhibitors of Plasmodium falciparum (HB3) proliferation (AID 504318). Also: nearly all actives have a fitted effect of over 60% in size. The method in brief: as §1
Experiment [6] concerns the target Cytochrome P450 1A2 (Homo sapiens) (UniProt P05177). In words: p450-cyp1a2 (AID 410; calls by dose curve; also: potency is read from the fitted curve at half-maximal effect). The method in brief: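 Luminescent readout of luciferin formed from Luciferin-ME by human CYP1A2; data normalized against complete inhibition by 57 uM furafylline. Enzyme 20nM, substrate 100uM at Km, 100mM KPO4 buffer, 60 min reaction at room temperature.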
The target of experiment [7] is Glucocorticoid receptor (Homo sapiens) (UniProt P04150). In words: GR-EFC Redistribution (AID 451; calls by dose curve; also: potency is read from the fitted curve at half-maximal effect). The settings on record: CHO-K1 GR-EFC translocation, beta-gal luminescence, 2 h. The method in brief: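 CHO-K1 cells stably expressing nuclear-localized β-gal enzyme acceptor and GR fused C-terminally to the enzyme donor fragment; ligand-driven nuclear translocation restores β-gal by complementation. Compounds titrated up to 46 uM final, 2 h at 37 °C; luminescence read.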
Chain of Glucocorticoid receptor (Homo sapiens) (P04150 whole entry, looked up, the tested form may be a part): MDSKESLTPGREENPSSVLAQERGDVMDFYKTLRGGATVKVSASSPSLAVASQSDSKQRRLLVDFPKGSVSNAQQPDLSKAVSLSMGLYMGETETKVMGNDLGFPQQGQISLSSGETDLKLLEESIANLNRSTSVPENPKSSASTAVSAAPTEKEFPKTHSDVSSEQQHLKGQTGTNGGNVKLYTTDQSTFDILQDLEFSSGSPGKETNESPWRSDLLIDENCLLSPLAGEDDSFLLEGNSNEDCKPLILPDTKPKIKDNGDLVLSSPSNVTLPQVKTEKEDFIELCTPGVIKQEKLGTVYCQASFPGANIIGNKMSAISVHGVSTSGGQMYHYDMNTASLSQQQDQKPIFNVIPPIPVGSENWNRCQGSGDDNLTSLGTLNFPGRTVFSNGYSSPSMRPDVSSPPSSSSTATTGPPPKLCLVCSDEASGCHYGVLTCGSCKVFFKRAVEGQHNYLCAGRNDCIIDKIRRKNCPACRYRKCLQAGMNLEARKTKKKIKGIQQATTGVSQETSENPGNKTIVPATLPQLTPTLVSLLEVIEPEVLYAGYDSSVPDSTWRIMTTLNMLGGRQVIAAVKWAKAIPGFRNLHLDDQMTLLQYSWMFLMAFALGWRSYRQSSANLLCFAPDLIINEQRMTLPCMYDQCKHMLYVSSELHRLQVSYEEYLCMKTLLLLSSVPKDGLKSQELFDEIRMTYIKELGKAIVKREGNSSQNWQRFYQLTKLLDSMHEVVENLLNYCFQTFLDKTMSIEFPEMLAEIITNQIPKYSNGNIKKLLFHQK

Experiment [8] concerns the target Mitogen-activated protein kinase 10 (Mus musculus) (UniProt Q61831). The experiment can be described thus: JNK3 AlphaScreen Assay (AID 530; active = well fitted curve in either direction with a large enough effect, not every such curve was filed as active;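 also: kinase came from lysate of stimulated human HepG2 cells; signal reports phosphorylation of biotinylated GST-cJun 1-79 at Ser73 with 10 µM ATP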). Summed up: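 Inhibitors reduce antibody binding to phosphorylated biotin-cJun, lowering AlphaScreen luminescence. Lysates from HepG2 cells pre-activated by IL-1beta plus TNF-alpha supplied JNK3; compounds were titrated.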
For orientation: Alpha assays give light when donor and acceptor beads are brought close together.

Experiment [9] concerns the target DNA dC->dU-editing enzyme APOBEC-3G (Homo sapiens) (UniProt Q9HC16). In words: qHTS for inhibitors of Vif-A3G interactions: Validation (AID 588379). The method in brief:
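HeLa cells stably expressing Vif and A3G-eYFP, 700 cells/well, incubated overnight at 37 deg C, then exposed to compound overnight at 37 deg C. Inhibition of Vif-mediated degradation read as increased yellow fluorescence (Ex 488/Em 500-530) by laser-scanning cytometry.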

In experiment [10] the target is Cytochrome P450 3A4 (Homo sapiens) (UniProt P08684). In words: qHTS Assay for Inhibitors and Substrates of Cytochrome P450 3A4 (AID 884). Also: nearly all actives have a fitted effect of over 50% in size. The method in brief: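 20 nM human CYP3A4 with 25 uM Luciferin-PPXE (at KM) in 200 mM KPO4, preincubated 10 min with compound; NADPH regeneration started a 60 min RT reaction. Luciferin detected by luminescence, normalized to 57 uM ketoconazole as full inhibition.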
Chain of Cytochrome P450 3A4 (Homo sapiens) (P08684 whole entry, looked up): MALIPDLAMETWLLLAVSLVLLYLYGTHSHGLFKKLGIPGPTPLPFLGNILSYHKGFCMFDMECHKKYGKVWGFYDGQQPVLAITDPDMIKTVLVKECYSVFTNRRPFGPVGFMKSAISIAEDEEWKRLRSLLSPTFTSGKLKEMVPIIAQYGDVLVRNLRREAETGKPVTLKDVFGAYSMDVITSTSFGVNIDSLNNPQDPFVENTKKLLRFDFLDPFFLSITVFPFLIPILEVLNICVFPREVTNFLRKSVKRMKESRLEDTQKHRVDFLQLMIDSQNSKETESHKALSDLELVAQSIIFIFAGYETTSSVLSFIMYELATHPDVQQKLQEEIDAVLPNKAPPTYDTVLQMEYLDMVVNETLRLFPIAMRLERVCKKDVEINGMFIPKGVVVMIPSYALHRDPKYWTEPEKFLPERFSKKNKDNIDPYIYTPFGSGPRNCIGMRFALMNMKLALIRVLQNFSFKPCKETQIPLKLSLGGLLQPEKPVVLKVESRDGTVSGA

Experiment [11] has the same target. The experiment can be described thus: qHTS Assay for Activators of Cytochrome P450 3A4 (AID 885). Also: potency is read from the fitted curve at half-maximal effect; nearly all actives have a fitted effect of over 65% in size. The method in brief: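 Signal was normalized against complete inhibition by 57 uM ketoconazole. The reaction used 20nM CYP3A4 with 25uM Luciferin-PPXE, 10-min compound preincubation and a 60-min NADPH-supported step at RT.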
For experiment [12], the target named is Glucocorticoid receptor (Homo sapiens) (UniProt P04150). In words: GR-GFP Redistribution (AID 450;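 active = compounds whose dose series gives a full or clear partial fitted curve of increased nuclear translocation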; also: potency is read from the fitted curve at half-maximal effect). The settings on record: U2OS GR-GFP nuclear translocation, laser cytometry, 2 h.
A short description of experiment [13]: qHTS Assay for Lipid Storage Modulators (AID 1519; calls by dose curve). The settings on record: Drosophila S3 cells, BODIPY lipid droplet/cell ratio, laser cytometry, cells loaded with oleic acid. The method in brief: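 Cells seeded at 5,000 per well were treated with compounds over a concentration series and loaded with oleic acid (400 uM, as added). Lipid droplet fluorescence (488 nm excitation, 500-530 nm channel) was read by laser-scanning cytometry and normalized to 20 uM Triacsin C.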

SMILES strings stand for the structures. Results filed as inconclusive are left out. A call without a number means that no potency is given here. The source made the active and inactive calls. Unless noted, calls follow the shape of the dose curve; as a rule, active = well fitted curve in the direction sought with a large enough effect; inconclusive = small, poorly fitted or top-dose-only effect, or another doubt; inactive = no such curve, though single readings can be large; an effect the other way counts as inactive or inconclusive.

Chain of DNA dC->dU-editing enzyme APOBEC-3G (Homo sapiens) (Q9HC16 whole entry, looked up): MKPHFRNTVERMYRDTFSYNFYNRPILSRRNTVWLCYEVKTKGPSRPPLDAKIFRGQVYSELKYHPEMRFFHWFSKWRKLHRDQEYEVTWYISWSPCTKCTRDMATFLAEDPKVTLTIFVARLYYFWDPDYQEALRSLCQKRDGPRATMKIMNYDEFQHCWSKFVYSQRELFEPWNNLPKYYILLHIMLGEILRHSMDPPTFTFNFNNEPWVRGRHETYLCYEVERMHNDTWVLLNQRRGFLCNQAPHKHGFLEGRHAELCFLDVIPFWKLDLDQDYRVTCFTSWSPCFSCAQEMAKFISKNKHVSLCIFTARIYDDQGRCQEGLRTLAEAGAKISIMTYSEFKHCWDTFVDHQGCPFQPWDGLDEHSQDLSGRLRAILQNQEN
Chain of Cytochrome P450 1A2 (Homo sapiens) (P05177 whole entry, looked up, the tested form may be a part): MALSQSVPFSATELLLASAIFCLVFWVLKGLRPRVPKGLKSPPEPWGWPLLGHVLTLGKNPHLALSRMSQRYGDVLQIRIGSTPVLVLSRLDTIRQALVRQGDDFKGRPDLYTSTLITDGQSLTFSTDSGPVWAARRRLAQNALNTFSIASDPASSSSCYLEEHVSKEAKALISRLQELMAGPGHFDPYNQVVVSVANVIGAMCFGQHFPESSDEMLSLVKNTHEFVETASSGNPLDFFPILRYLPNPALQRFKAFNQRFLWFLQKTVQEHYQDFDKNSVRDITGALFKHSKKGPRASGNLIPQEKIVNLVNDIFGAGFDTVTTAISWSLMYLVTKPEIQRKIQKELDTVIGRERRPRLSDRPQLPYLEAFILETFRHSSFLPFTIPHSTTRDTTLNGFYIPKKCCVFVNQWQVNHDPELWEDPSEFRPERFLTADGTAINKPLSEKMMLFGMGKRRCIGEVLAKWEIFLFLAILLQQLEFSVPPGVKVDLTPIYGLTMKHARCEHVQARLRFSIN

With `CCC(=O)CCCCC[C@@H]1NC(=O)[C@H]2CCCCN2C(=O)[C@H]([C@@H](C)CC)NC(=O)[C@H](Cc2cn(OC)c3ccccc23)NC1=O`, the Potency entry in experiment [1] and in experiment [2] was “inactive” each time.
On to `COC(=O)C1=C2CCCO[C@H]2[C@@H]2[C@@H](C)[C@H](OC)c3ccccc3[C@@H]12`, for which the call in experiment [3] and in experiment [4] was inactive.
Take `COC(=O)C1=NN=C(C(=O)OC)[C@@]2(C)c3ccccc3NC12` (stereo not given in full): the compound was called inactive in experiment [3] and in experiment [4]. The Potency result in experiment [5] is “inactive”.
On to `COC(=O)C1c2c(n(C)c3ccccc23)[C@H]2[C@@H](C)[C@H](OC)c3ccccc3[C@@H]12` (stereo not given in full), for which, in [4], the compound was classed as inactive.
As for `CCOC(=O)[C@]12C[C@@H]3CCN(C(=O)N(C(C)=O)[C@@H]1c1ccccc1)[C@@H]32`, the call in experiment [3] and in experiment [4] was inactive. Further, in [5], the Potency result is “inactive”.
In the case of `CO[C@@H]1c2ccccc2[C@H]2C(C(=O)O)c3c(n(C)c4ccccc34)[C@H]2[C@H]1C` (stereo not given in full), the result in [3] and in experiment [4] was inactive.
As to `COC(=O)C1=C2CCO[C@H]2[C@@H]2[C@@H](C)[C@H](OC)c3ccccc3[C@@H]12`, the call in experiment [3] and in experiment [4] was inactive. Besides, the Potency entry in experiment [5] is “inactive”.
On to `COC(=O)[C@@]1(C=C2c3ccccc3[C@@H](OC)[C@@H]2C)[C@@H]2Oc3ccccc3[C@@H]21`, for which the call in [3] and in [4] was inactive. Further, in experiment [5], the Potency result was “inactive”.
Consider `CC(=O)[C@]12C[C@@H]3CCN(C(=O)N[C@@H]1c1ccccc1)[C@@]32C`, for which the outcome in experiment [4] was inactive.
As for `CCOC(=O)[C@]12C[C@]3(OC)CCN(C(=O)N[C@@H]1c1ccccc1)[C@@H]32`, the compound was classed as inactive in experiment [3] and in [4]. Also, the Potency result in experiment [5] is “inactive”.
In the case of `CCOC(=O)[C@@]12C3[C@@H](CCN3C(=O)N[C@@H]1c1ccccc1)[C@@H]2C` (stereo not given in full), the result in experiment [3] and in experiment [4] was inactive. Further, the Potency result in experiment [5] is “inactive”.
For the compound `CC(=O)[C@]12C[C@]3(C)CCCN(C(=O)N[C@@H]1c1ccccc1)C32` (stereo not given in full), the call in experiment [3] and in experiment [4] was inactive. For the same compound, the Potency result in experiment [5] is “inactive”.
Regarding `C=C1[C@@H]2CCN3C(=O)N[C@@H](c4ccccc4)[C@@]1(C(=O)OCC)C23` (stereo not given in full), the compound was called inactive in experiment [3] and in experiment [4]. Also, in [5], the Potency result is “inactive”.
Take `CC1(C)N(O)C(c2ccc(C(=O)O)cc2)=[N+]([O-])C1(C)C`: the figures for the Potency in [6] and in experiment [7] were 31.6 µM (active) and > 46 µM (inactive), respectively. Also, the compound was called inactive in experiment [8]. Also, the Potency result in experiment [9] is “inactive”.
In the case of `CC(=O)[C@]12C[C@@H]3CCCN(C(=O)N[C@@H]1c1ccccc1)[C@@H]32`, the compound was classed as inactive in experiment [3] and in experiment [4]. In addition, the Potency entry in experiment [5] was “inactive”.
Consider `COC(=O)C12CC3=CCC4C(=O)N(c5ccccc5)C(=O)C4C3Cc3ccccc3[C@H]1CNC2=O` (stereo not given in full), for which the compound was classed as inactive in [3] and in [4]. Besides, the Potency result in [5] was “inactive”.
For `COC(=O)[C@]12C[C@@H]3CCN(C(=O)N[C@@H]1c1ccccc1)[C@@]32C`, the call in experiment [3] and in experiment [4] was inactive. In addition, in experiment [5], the Potency entry was “inactive”.
Consider `O=C1Nc2ccccc2C2(CCN(CCc3ccc(C(F)(F)F)cc3)CC2)O1`, for which the Potency entry in [10] is “inactive”. The Potency in experiment [11] is 7.94 µM (active).
In the case of `COC(=O)[C@@]12Cc3ccccc3[C@H]1C[C@H](C)[C@@H](C)N2C(=O)C(F)(F)F`, the outcome in experiment [3] and in experiment [4] was inactive.
For `CCOC(=O)[C@@]12[C@@H]3[C@@H](CCN3C(=O)N[C@H]1c1ccccc1)C2(C)C`, the Potency result in experiment [5] is “inactive”. Besides, the call in experiment [4] was inactive.
As to `CC(C)(c1ccc(OC[C@@H]2CO2)cc1)c1ccc(OC[C@H]2CO2)cc1`, the Potency in [12] and in experiment [7] was > 46 µM (inactive) each time. For the same compound, the activity change, negative = inhibition in experiment [13] (at 57.5 µM (top of the series)) is 4.02% (inactive). For the same compound, the max response in experiment [13] (measured here: cell count channel max response) is 20.1%; in experiment [13] (measured here: lipid channel max response), 20.3%. Besides, in [9], the Potency entry is “inactive”.
For the compound `C=C(C)C(=O)CP(=O)(OCC)OCC`, the call in experiment [3] and in [4] was inactive. The Potency result in experiment [5] is “inactive”.

These data come from PubChem BioAssay (NCATS).
